“And” between values parts separate entries of the source, which are not always exact repeats. Equal entries are not always repeated. Among all 320,000 compounds or so, about 2,100 (0.66%) were called active. Inconclusive results (about 53%) are left out. Calls follow the shape of the dose curve; as a rule, active = well fitted inhibition curve with a large enough effect in the signal ratio, with a control signal flat (not every such curve was filed as active); inconclusive = small, poorly fitted or top-dose-only effect, or effect the other way, or a change in a side signal; inactive = flat fitted curve, though single readings scatter; the % refers to the signal ratio. Only a selection was taken, and actives are over-represented in it overall.
Experiment: qHTS Assay for Lipid Storage Modulators in Drosophila S3 Cells;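 as to cell number change: cells counted by Cell Tracker Red CMTPX staining in the red channel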; as to lipid storage change, negative = inhibition: % is scaled to controls: 0 for no effect and ±100 for the full control effect
Settings: BODIPY lipid droplet fluorescence, 18-24 h, cells fed with added oleic acid; cell number change: measured here: cell count max response; series mostly up to 46.1 µM; lipid storage change, negative = inhibition: at the top concentration
Procedure, shortened: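 Laser-scanning cytometry quantifies lipid droplet accumulation (500–530 nm total intensity; droplet/cell object ratio) in oleic acid-fed (400 uM added) Drosophila S3 cells treated with a concentration series. 20 uM Triacsin C defined 100% inhibition.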
Potency is read from the fitted curve at half-maximal effect.

Row | Structure (SMILES) | Potency | cell number change | outcome | lipid storage change, negative = inhibition
1 | CSc1nnc(-c2ccncc2)n1CCCN1CCCC1=O | 0.731 µM (active) | -16.4% |  | 
2 | O=C(c1cc(-c2ccc3c(c2)OCO3)on1)N1CCN(c2ccc(F)cc2)CC1 |  | 27.5% | inactive | 
3 | O=C(Cn1cncn1)NCc1cccc2ccccc12 |  | -12.1% |  | 5.26% (inactive)
4 | COCCCn1c(=O)c2sccc2n2c(CCCC(=O)NCC3CCCO3)nnc12 (stereo not given) | 18.4 µM (active) | 11.8% |  | 
5 | Cc1cccc(NC(=O)c2sc(Cl)nc2C)c1C |  | 27.7% |  | 17.3% (inactive)
6 | C/C(Cn1nnc([N+](=O)[O-])n1)=N\NC(=O)c1ccc(C)cc1 |  | 24.7% |  | -2.12% (inactive)
7 | CCOc1ccc2nc(SCC(=O)Nc3ccc4c(c3)OCCO4)[nH]c2c1 |  | -1.86% | inactive | 
8 | CC(=O)Nc1ccc(S(=O)(=O)Nc2nccc(C)n2)cc1 |  | 1.57% | inactive | 
9 | O=C(c1cc(C2CC2)nn1-c1ccccc1)N1CCN(S(=O)(=O)c2cccc(F)c2)CC1 |  | 16.5% |  | 17.5% (inactive)
10 | Oc1ccc[n+](CCCCC[n+]2cccc(O)c2)c1 |  | -10% |  | -6.79% (inactive)
11 | COc1ccc(OC)c2[nH]c(=O)c(CCNC(=O)c3ccc(S(=O)(=O)N4CCCC4)cc3)cc12 |  | 1.32% |  | -1.53% (inactive)
12 | CN(C)S(=O)(=O)Nc1cccc(Br)c1 | inactive | 0.321% and 14.1% |  | 
13 | CN(C(=O)CSc1nc2sc3c(c2c(=O)n1C)CCC3)C1CCS(=O)(=O)C1 (stereo not given) |  | -5.19% |  | 0.0094% (inactive)
14 | O=C(c1ccccc1)N1CCN(S(=O)(=O)N2CCCCCC2)CC1 |  | 22.9% | inactive | 
15 | O=C(c1ccccc1)N1N=C(c2ccco2)CC1c1cccs1 (stereo not given) |  | 16.1% |  | -0.755% (inactive)
16 | Cc1cccc(C(=O)Nc2sc3c(c2C#N)CCCCC3)c1 |  | -20.2% |  | -3.22% (inactive)
17 | O=C(CN1C(=O)NC2(CCCC2)C1=O)Nc1cc(Cl)ccc1Oc1ccccc1 |  | 2.01% |  | 23.3% (inactive)
18 | CC(=O)c1ccc(OCC(=O)Nc2ccccc2N2CCCC2)cc1 |  | -18% | inactive | 
19 | C=CCN(C(=O)c1oc2c(Cl)cc(C)cc2c1C)C1CCS(=O)(=O)C1 (stereo not given) | 20.6 µM (active) | 7.31% |  | 
20 | COc1ccc(C(=O)N2CCCC(C(N)=O)C2)cc1S(=O)(=O)N1CCOCC1 (stereo not given) |  | 10.1% |  | -1.8% (inactive)
21 | Cc1ccccc1NC(=O)CSc1ccc(-c2ccco2)nn1 |  | -9.57% |  | 6.34% (inactive)
22 | CC12CN3CCN(CC(C3)C1(O)CN1CCOCC1)C2 (stereo not given) | 4.61 µM (active) | 0.875% |  | 
23 | COc1ccc(N=Nc2ccc3ccccc3c2)c(O)c1 | 4.11 µM (active) | -14.1% |  | 

Row | Structure (SMILES) | Potency | cell number change | outcome | lipid storage change, negative = inhibition
24 | COc1ccccc1CNC(=O)C(=O)NCCC1CCCCN1S(=O)(=O)c1ccc(C)cc1 (stereo not given) |  | 18.8% |  | 26.8% (inactive)
25 | O=C(CCCCCNC(=O)c1ccccc1)N/N=C/c1ccc(O)cc1O |  | 1.3% |  | -5.27% (inactive)
26 | CN(C)Cc1c(C(=O)N/N=C/c2ccccc2OCc2c(F)cccc2Cl)nnn1-c1nonc1N | 4.11 µM (active) | 0.435% |  | 
27 | CN(C)C(=O)C(OC(=O)c1ccc2c(c1)CCCC2)c1ccccc1 (stereo not given) | 0.58 µM (active) | 15.3% |  | 
28 | CC(C)(C)c1ccc(C(=O)NC2CCN(Cc3ccccc3)CC2)cc1 |  | 5.06% |  | 0.163% (inactive)
29 | O=[N+]([O-])c1cccc(S(=O)(=O)N/N=C\c2ccc3c(c2)OCO3)c1 |  | -21.8% |  | -28.7% (inactive)
30 | O=C(COC(=O)c1ccccc1O)Nc1cccc(S(=O)(=O)N2CCCC2)c1 | 2.91 µM (active) | -0.622% |  | 
31 | CC(=O)N1CCc2cc(Br)cc(S(=O)(=O)N3CCCCCC3)c21 |  | -5.11% |  | 1.88% (inactive)
32 | Cc1ccc(N(CC(O)CN(C)C)S(=O)(=O)c2ccccc2)cc1 (stereo not given) | 5.17 µM (active) | 1.33% |  | 
33 | O=C(c1ccc(Cl)c(F)c1F)N1CCCC1 |  |  | inactive | 
34 | CCOC(=O)c1sc(Nc2cccc(C)c2C)nc1C |  |  | inactive | 
35 | N#Cc1nc(Cc2ccccc2)oc1N1CCCC1 |  | -9.44% |  | -16.8% (inactive)
36 | Cc1cc(C)n2nc(C(=O)OCC(=O)Nc3ccc(F)cc3F)nc2n1 |  | 11.7% |  | 6.42% (inactive)
37 | COc1ccc(N(CC(=O)NCc2ccc3c(c2)OCO3)C(=O)c2csnn2)cc1 | 1.16 µM (active) | -14.1% |  | 
38 | COc1ccccc1CCNC(=O)c1cc(-c2ccncc2)nc2ccc(Br)cc12 |  | -14.5% |  | -8.45% (inactive)
39 | CCOc1cc(N2CCOCC2)c(OCC)cc1NC(=O)CSc1n[nH]c(N)n1 |  | 21.7% |  | 10.3% (inactive)
40 | COC(=O)c1ccc(CSc2nc3ccc(S(=O)(=O)N4CCOCC4)cc3[nH]2)cc1 |  | 1.16% |  | -10.3% (inactive)
41 | CC1(C)C2CCC1(CS(=O)(=O)Nc1ccccc1)C(=O)C2 (stereo not given) |  | -22.6% | inactive | 
42 | O=C1NC2(CCCCCCC2)C(=O)N1Cc1ccc(F)cc1 |  | 7.12% |  | -10.4% (inactive)
43 | Cc1cc(C)nc(SCc2ccc([N+](=O)[O-])cc2)n1 |  | -8.5% |  | -12.6% (inactive)
44 | O=C(COC(=O)c1ccccn1)Nc1ccccc1Cl |  | -8.3% | inactive | 
45 | O=C1Cc2ccccc2C(=O)N1c1ccccc1 | 10.3 µM (active) | 9.57% |  | 
46 | C=CCn1c(=N)n(CC(=O)OCC)c2ccccc21 |  | 2.48% |  | -3.21% (inactive)

Source: PubChem BioAssay AID2685 (National Center for Advancing Translational Sciences (NCATS), 2010)
